Sampled rows, rich in hits. Any-hit rate of the full collection: about 1.9%.
PLC-beta3 inh: blocks human PLC-beta3 enzyme activity; Q01970; Purified PLC-beta3, fluorogenic substrate, fluorescence; inhibition, % at 12.2 µM; 0.18% of 370,000 active; in the data active = inhibition above about 11%;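 note: 0% = median of compound wells on plate and 100% = full blocker control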
Target sequence (Q01970 whole entry, looked up): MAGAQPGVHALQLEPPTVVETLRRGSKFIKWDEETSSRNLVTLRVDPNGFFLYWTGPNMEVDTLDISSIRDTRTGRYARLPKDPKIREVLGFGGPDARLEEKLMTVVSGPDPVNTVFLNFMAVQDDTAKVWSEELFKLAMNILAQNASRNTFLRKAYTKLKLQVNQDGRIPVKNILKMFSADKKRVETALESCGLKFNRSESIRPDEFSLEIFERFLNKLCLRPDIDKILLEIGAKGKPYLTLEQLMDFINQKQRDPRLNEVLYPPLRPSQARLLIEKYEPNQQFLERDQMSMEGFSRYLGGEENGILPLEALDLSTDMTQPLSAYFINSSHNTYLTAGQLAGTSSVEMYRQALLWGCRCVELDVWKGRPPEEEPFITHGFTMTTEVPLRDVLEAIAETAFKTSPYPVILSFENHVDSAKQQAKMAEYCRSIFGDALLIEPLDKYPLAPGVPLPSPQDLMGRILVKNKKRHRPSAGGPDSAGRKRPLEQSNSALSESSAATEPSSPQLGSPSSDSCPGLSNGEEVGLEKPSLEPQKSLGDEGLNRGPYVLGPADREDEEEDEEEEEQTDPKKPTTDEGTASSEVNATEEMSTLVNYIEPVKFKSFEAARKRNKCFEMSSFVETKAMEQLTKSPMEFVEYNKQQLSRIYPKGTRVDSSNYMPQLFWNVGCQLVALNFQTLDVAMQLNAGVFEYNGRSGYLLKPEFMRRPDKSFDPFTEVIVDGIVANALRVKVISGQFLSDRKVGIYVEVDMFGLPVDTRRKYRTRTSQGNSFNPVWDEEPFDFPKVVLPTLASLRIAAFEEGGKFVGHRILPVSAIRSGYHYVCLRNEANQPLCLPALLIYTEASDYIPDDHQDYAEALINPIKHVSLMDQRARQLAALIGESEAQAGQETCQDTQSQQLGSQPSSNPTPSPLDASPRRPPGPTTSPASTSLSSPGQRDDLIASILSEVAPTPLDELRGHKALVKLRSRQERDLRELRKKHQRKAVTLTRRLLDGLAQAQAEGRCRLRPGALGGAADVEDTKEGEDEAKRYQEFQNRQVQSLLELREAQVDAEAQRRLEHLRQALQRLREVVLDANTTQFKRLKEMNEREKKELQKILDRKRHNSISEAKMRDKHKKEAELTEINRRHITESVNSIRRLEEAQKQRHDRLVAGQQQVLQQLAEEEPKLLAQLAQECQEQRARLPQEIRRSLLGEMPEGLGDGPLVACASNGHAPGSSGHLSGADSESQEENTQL
PLC-gamma1 inh: blocks human PLC-gamma1 enzyme activity; P19174; purified PLC-gamma1, fluorogenic substrate, fluorescence; inhibition, % at 12.2 µM; 0.84% of 370,000 active
MsrA inhibitor: inhibits bovine methionine sulfoxide reductase A | inhibition, % at 15.5 µM | 0.75% of 360,000 active | purified bovine MsrA, absorbance read-out | AID 651718; in the data active = inhibition above about 4.5%;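 note: 0% = vehicle wells with enzyme and 100% = reference inhibitor wells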
MsrA act: activators of bovine methionine sulfoxide reductase A. purified bovine MsrA, absorbance read-out. activation, % at 10.6 µM. 0.3% of 360,000 active; in the data active = activation above about 7.5%;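 note: 0% = vehicle and 100% = reference activator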
PLCgamma1 ctr: inhibits human PLC-gamma1 in PLC-beta3 counter-screen. shares compounds with PLC-gamma1 inh. purified PLC-gamma1, fluorogenic substrate, fluorescence. inhibition, % at 12.3 µM. 3.1% of 3,300 active. AID 743258
PLCbeta3 conf: human PLC-beta3 inhibition, confirmation; shares compounds with PLC-gamma1 inh; purified PLC-beta3, fluorogenic substrate fluorescence; inhibition, % at 12.3 µM; 1% of 3,300 active; in the data active = inhibition above about 11%
The depositor's hits bear a star; i = inactive; nt = no result shown. Cut-off read from the data, not from the text of the source, unless noted: active = inhibition above about 9.5%; inactive = the rest.

SMILES	PLC-beta3 inh	PLC-gamma1 inh	MsrA inhibitor	MsrA act	PLCgamma1 ctr	PLCbeta3 conf
Cc1ccc(N(CC(N)=O)C2SC(=O)N(Cc3ccccc3)C2=O)cc1 (stereo unspecified)	9.0	9.6*	0.4	-0.5	-5.8	1.7
COc1ccccc1C(=O)N1CCN(C(=O)[C@H]2O[C@@H](n3ccc(=O)[nH]c3=O)[C@H](O)[C@@H]2O)CC1	2.9	2.8	-0.2	-3.4	nt	nt
O=C(COC(=O)c1ccccc1[N+](=O)[O-])Nc1cc(S(=O)(=O)N2CCOCC2)ccc1N1CCCC1	-6.2	12.1*	2.7	-5.0	1.8	3.3
CSCC[C@H](NC(=O)c1nn(C)c(=O)c2ccccc12)c1nc2ccccc2[nH]1	0.9	12.6*	-1.9	-1.4	-9.1	-6.1
CCOC(=O)C(C)c1c(C)[nH]c(=S)[nH]c1=O (stereo unspecified)	8.6	11.0*	0.5	-2.3	-3.5	-6.9
COc1ccc(NC(=O)COc2ccc(C)cc2)c([N+](=O)[O-])c1	6.3	-3.6	-0.1	nt	nt	nt
Cc1ccc(CS(=O)Cc2ccc(C(=O)NCc3ccccc3Cl)o2)cc1 (stereo unspecified)	-9.6	1.7	-0.3	-1.0	nt	nt
CSc1cc(SC)ncn1	11.8*	4.6	-0.5	-3.1	-6.0	-1.2
COC(=O)C1=C(C)N(Cc2cccc(C(F)(F)F)c2)C(=NCc2ccc(C(F)(F)F)cc2)NC1c1cccc(F)c1 (stereo unspecified)	13.6*	7.8	-0.9	nt	-6.0	-3.8
COC(=O)c1cccc(Cn2ccc3ccc(-c4ccc5ccn(C(=O)C6CC6)c5c4)cc32)c1	-172.9	-122.4	nt	nt	nt	nt
Cn1c(/C(C#N)=C(\O)c2cc(Cl)sc2Cl)nc2ccccc21	-4.5	0.7	0.7	-3.2	nt	nt
CCNC(=O)N1CCN(c2ccc(N3CCN(Cc4ccccc4)[C@H](C)C3)c(C)c2)[C@H](C)C1	1.5	-0.2	-1.1	nt	nt	nt
COC(=O)C1=C(C)N(C)C(=NCC2CC2)NC1c1cccc(F)c1 (stereo unspecified)	-3.6	-3.4	0.2	nt	nt	nt
O=c1[nH]n(-c2ccccc2Cl)c(=O)c2ccccc12	-3.6	13.9*	2.5	-0.7	-10.4	-6.7
CC1=CCn2c(=O)c3ccccc3c(=O)n2C1	1.4	10.7*	0.8	-2.0	7.8	1.8
COc1ccc(OC)c(/C=N\NC(=O)c2c(C)nc3cc(C)ccn23)c1	i	i	2.7	-0.8	nt	nt
CS(=O)(=O)N(CC(=O)Nc1ccccc1C(=O)N1CCCC1)c1ccc2c(c1)OCO2	2.6	9.6*	2.0	-0.7	7.5	0.1
COc1ccc(C/C(N)=N/n2cnnc2)cc1	2.7	1.3	0.1	-2.0	nt	nt
C[C@@H]1ON(C)[C@H]2C[C@H]3c4[nH]c5c(-c6cccc(F)c6)cccc5c4CCN3C(=O)[C@@H]12	-84.3	-59.8	0.1	nt	nt	nt
COc1ccc(CCN2CC(C(=O)N(C)CC(=O)Nc3ccc(F)c(F)c3F)CC2=O)cc1OC (stereo unspecified)	-0.9	11.1*	0.2	-2.8	-3.8	-0.9
COCc1nnc(NC(=O)c2ccc(NC(C)=O)cc2)s1	14.0*	3.9	2.1	-3.9	-6.4	-1.4
CN(C(=O)CSc1n[nH]c(=O)[nH]c1=O)c1ccccc1	-5.3	-1.6	1.8	-8.2	nt	nt
CC(=O)Nc1ccc(C(=O)OCc2ccc(Cl)cc2)cc1	0.5	3.3	-0.4	-1.2	nt	nt
N#Cc1ccc2nc(-c3ccc(CN4CCC(n5cc(-c6ccccc6)[nH]c5=O)CC4)cc3)c(-c3ccccc3)nc2c1	-32.4	-26.4	2.5	nt	nt	nt
O=C(CSc1ccc2nnc(CCNC(=O)c3ccc(F)cc3)n2n1)NCc1ccco1	-5.0	13.9*	1.1	-8.2	-2.8	-1.4
SMILES	PLC-beta3 inh	PLC-gamma1 inh	MsrA inhibitor	MsrA act	PLCgamma1 ctr	PLCbeta3 conf
COC(=O)[C@]12C[C@H](CC(=O)NCC34CC5CC(CC(C5)C3)C4)C(=O)N(CCC3=CCCCC3)C1=C[C@H](COCc1ccccc1)O[C@@H]2C	1.0	1.5	0.5	nt	nt	nt
CCCCn1nnnc1C(c1ccccc1)N1CCN(c2ncccn2)CC1 (stereo unspecified)	4.5	1.4	2.4	-1.1	nt	nt
CCCC1(CCC)NC(=O)N(CC(=O)Nc2ccc(Cl)c(S(=O)(=O)N3CCOCC3)c2)C1=O	4.1	10.7*	1.9	-3.0	2.8	0.1
O=C(NC1CCCCCCC1)c1ccco1	7.8	11.2*	1.5	-8.6	-0.6	0.8
COc1cccc(NC(=S)NCc2ccc(F)cc2)c1	-4.6	-1.1	0.4	-4.1	nt	nt
Cc1cc2c(c(=O)o1)[C@@]1(C(=O)N(c3ccccc3)c3ccccc31)C1=C(CCCC1=O)O2	0.5	1.1	0.1	nt	nt	nt
CCOc1ccc(-n2nnnc2SCC(=O)Nc2cccc(O)c2)cc1	4.2	12.8*	1.4	-4.4	-2.9	-3.3
O=C(NCc1ccccc1)[C@H]1CCCN1C(=O)[C@H]1CCCN1C(=O)c1cccs1	1.7	-0.1	0.6	nt	nt	nt
CCC(C)Nc1nc2c(c(=O)[nH]c(=O)n2C)n1CCC(C)C (stereo unspecified)	10.8*	10.5*	1.2	1.1	0.1	6.7
O=C(O)c1nc(-c2ccccc2)n(-c2ccccc2)n1	5.6	-1.5	-0.8	-1.9	nt	nt
C/C(=N\Nc1ccccc1)c1cc2ccccc2oc1=O	-0.1	0.6	2.8	-11.4	nt	nt
O=C(OCC#CCSc1nnc(-c2ccccc2Cl)o1)c1ccc(F)cc1	-2.6	-1.9	nt	nt	nt	nt
COc1ccc(SC[C@H](C)CN2CC[C@H](C(C)(C)C)CCC2=O)cc1	2.9	4.0	0.3	1.7	nt	nt
CCOc1cc(/C=N/Nc2nnc(C)n2N)ccc1O	5.3	19.9*	3.5	4.5	-5.1	-0.6
O=C(NCc1ccccc1)[C@H]1CCCN1C(=O)[C@H]1CCCN1C(=O)C1CCCCC1	4.2	2.2	0.4	nt	nt	nt
N#C/C(=C\c1cccs1)C(=O)NCc1ccccc1	6.7	1.7	4.4	-4.4	nt	nt
CN(C)C(CNC(=O)c1c(F)cccc1Cl)c1ccco1 (stereo unspecified)	-4.6	11.4*	1.3	-2.0	-6.0	-1.7
Cc1cc(=O)[nH]c(N2CCCC2)n1	4.7	11.6*	0.6	-0.8	-9.4	-2.6
O=C(O)c1ccccc1C(=O)Nc1ccc(S(=O)(=O)N2CCCC2)cc1	5.1	10.5*	1.1	-12.2	-3.3	2.2
O=C(O)Cn1ccnc1[N+](=O)[O-]	5.9	10.1*	1.9	-0.5	5.2	0.2
CNC[C@@H](Cc1ccccc1)NC[C@@H](CC1CCCCC1)NCCCc1ccccc1	6.3	12.8*	-1.1	-2.1	0.7	1.3
